Source: PubChem (National Center for Advancing Translational Sciences (NCATS))
The list is not random: actives were taken first. Their share in the collection is about 12%.
G9a inh: qHTS Assay for Inhibitors of Histone Lysine Methyltransferase G9a; G9a H3K9 monomethylation, AlphaScreen, 2 h; Potency, µM (highest dose often 102 µM), inactives show top-dose activity, negative = inhibition, usual class: inhibitors; 350,000 compounds, 8.8% hits; AID 504332, 2011; also: % is scaled to controls: 0 for no effect and ±100 for the full control effect; nearly all actives have a fitted effect of over 75% in size
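Step 1: enzyme (final 20 nM) with compound, 15 min RT. Step 2: substrate peptide 500 nM and SAM 20 uM, 2 h RT. Step 3: anti-H3K9me1 antibody and AlphaScreen beads, 10 min, then plate read.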
Sfp inh: qHTS Assay for Inhibitors of Bacillus subtilis Sfp phosphopantetheinyl transferase (PPTase) | 4'-phosphopantetheinyl transferase ffp (Bacillus subtilis), Q9F4F7 | Biochemical Sfp PPTase activity, qHTS | Potency, µM, without a hit: largest response in the series, negative = inhibition, actives largely listed as inhibitors | 310,000 compounds, 3.5% hits;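 also: the enzyme is Sfp with the accession as filed and its product quenches rhodamine fluorescence; 0% = enzyme reaction without inhibitor and -100% = no enzyme wells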
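After 15 min at room temperature with compound, 15 nM Sfp received 5 uM rhodamine-CoA plus 12.5 uM BHQ-2-ybbR (50 mM Hepes pH 7.6, 10 mM MgCl2). Rate came from the fluorescence difference over 30 min, ex 525/em 598 nm.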
BAZ2B inh: qHTS Assay for Inhibitors of BAZ2B | AlphaScreen BAZ2B-H3K14Ac peptide displacement | Potency, µM (doses to about 114 µM), inactives show at the highest dose activity change, negative = inhibition, most hits filed as inhibitors | 360,000 compounds, 4.4% hits | AID 504333, 2011 | Bromodomain adjacent to zinc finger domain protein 2B (Homo sapiens), Q9UIF8; also: % is scaled to controls: 0 for no effect and ±100 for the full control effect; nearly all actives have a fitted effect of over 60% in size
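Complex of BAZ2B and biotin-H3K14Ac (50 nM apiece) forms over 30 min at RT, then faces library compounds up to 110 uM for another 30 min; AlphaScreen beads added, 20 min dark incubation, luminescence read.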
PLK1 PBD block: qHTS for Inhibitors of PLK1-PDB (polo-like kinase 1 - polo-box domain): Primary Screen. Serine/threonine-protein kinase PLK1 (Homo sapiens), P53350. Plk1 PBD binding of FITC phosphopeptide, fluorescence polarization. Potency, µM, without a hit: max response, negative = inhibition, usual class: inhibitors. 360,000 compounds, 2.8% hits. AID 720504, 2013; also: series mostly up to about 57 µM; % is scaled to controls: 0 for no effect and ±100 for the full control effect; nearly all actives have a fitted effect of over 65% in size
Target sequence (P53350 whole entry, looked up, the tested form may be a part): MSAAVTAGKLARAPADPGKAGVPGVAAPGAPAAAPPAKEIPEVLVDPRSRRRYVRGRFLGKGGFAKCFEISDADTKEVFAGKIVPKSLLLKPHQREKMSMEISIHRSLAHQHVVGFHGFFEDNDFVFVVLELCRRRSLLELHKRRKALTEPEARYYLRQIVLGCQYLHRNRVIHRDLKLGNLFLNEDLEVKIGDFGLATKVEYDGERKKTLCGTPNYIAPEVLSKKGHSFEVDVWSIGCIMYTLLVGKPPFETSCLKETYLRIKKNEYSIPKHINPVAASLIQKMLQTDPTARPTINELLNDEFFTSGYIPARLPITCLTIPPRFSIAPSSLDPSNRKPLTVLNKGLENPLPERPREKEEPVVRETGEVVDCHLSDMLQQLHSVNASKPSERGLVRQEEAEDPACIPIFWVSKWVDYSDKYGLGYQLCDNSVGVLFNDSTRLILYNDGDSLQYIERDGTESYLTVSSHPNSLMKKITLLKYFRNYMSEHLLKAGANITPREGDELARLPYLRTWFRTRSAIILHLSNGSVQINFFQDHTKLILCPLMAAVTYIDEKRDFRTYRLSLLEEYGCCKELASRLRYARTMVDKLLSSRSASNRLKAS
HP1b chromo inh: HTS for Inhibitors of HP1-beta Chromodomain Interactions with Methylated Histone Tails | Chromobox protein homolog 1 (Homo sapiens), P83916 | AlphaScreen HP1-beta / biotin-H3K9me3 peptide binding | Potency, µM (doses to about 114 µM), for the others: top-dose activity change, negative = inhibition, usual class: inhibitors | 390,000 compounds, 0.56% hits; also: nearly all actives have a fitted effect of over 70% in size
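Compound inhibition of the preformed complex between 50 nM HP1-beta and 50 nM biotinylated H3K9me3 peptide was read by AlphaScreen. Buffer was PBS pH 7.4 with 0.01% Tween-20. Incubations ran 30 min at room temperature, with 10 ug/mL donor/acceptor beads.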
JMJD2A Tudor inh: qHTS Assay for Inhibitors of JMJD2A-Tudor Domain | AlphaScreen JMJD2A-Tudor / H3K4me3 peptide binding | Potency, µM (series often up to 114 µM), for the others: at the highest dose activity change, negative = inhibition, most hits filed as inhibitors | 390,000 compounds, 4.4% hits | AID 504339, 2011; also: % is scaled to controls: 0 for no effect and ±100 for the full control effect; nearly all actives have a fitted effect of over 50% in size
* = called active by the depositor; ? = inconclusive; · = not tested or not shown; [ ] = remark or other dose. Calls follow the shape of the dose curve; as a rule, active = well fitted curve in the direction sought with a large enough effect; inconclusive = small, poorly fitted or top-dose-only effect, or another doubt; inactive = no such curve, though single readings can be large; an effect the other way counts as inactive or inconclusive. Potency is read from the fitted curve at half-maximal effect.

SMILES	G9a inh	Sfp inh	BAZ2B inh	PLK1 PBD block	HP1b chromo inh	JMJD2A Tudor inh
Cc1ccc(NC(=O)C2CCCN(C(=O)NCc3ccccc3)C2)c(C)c1 (stereo not given)	17%	1%	-2%	-5%	-11%	-9%
O=C(CSc1nnc(-c2cccc(S(=O)(=O)N3CCCC3)c2)n1-c1ccccc1)Nc1ccc(C(=O)O)cc1	?	-7%	50µM*	75µM*	8%	?
CCN1CCN(c2nc3c(C)cccn3c(=O)c2/C=C(\C#N)S(=O)(=O)c2ccc(Cl)cc2)CC1	32µM*	-17%	?	13%	?	?
CCOc1ccc(NC(=O)CS(=O)(=O)Cc2nc(-c3ccc(C)cc3)oc2C)cc1	-16%[59 µM]	·	-12%	·	42%	0%
COc1ccc(-c2nnc3n2N=C(c2cc(OC)ccc2OC)CS3)cc1	·	-8%	·	·	·	?
O=C(Cn1c(=O)n2nc(-c3ccccc3)nc2c2ccccc21)Nc1ccccc1C(F)(F)F	?	·	-1%	·	27%	-16%
CN(c1ccccc1)S(=O)(=O)c1cccc(C(=O)NCCc2ccc(O)c(O)c2)c1	8.9µM*	18µM*	-38%	-8%	?	13µM*
CCN(CC)P(=O)(Nc1ccc(C)cc1Br)c1ccc(N(C)C)cc1NC(=O)c1ccco1 (stereo not given)	40µM*	-28%	?	-14%	?	40µM*
O=c1c(/C=N/OCc2ccc(Cl)cc2Cl)c[nH]n1-c1cccc(Cl)n1	3%	2%	-5%	-18%	15%	-30%
COc1ccc(/C(O)=C2/C(=O)C(=O)N(CCN(C)C)C2c2ccc(OC)c(OC)c2)c(C)c1 (stereo not given)	40µM*	6%	-38%	-2%	19%	-13%
O=C(NCc1ccco1)C12CN(Cc3ccccc3)CC1C(c1cccc([N+](=O)[O-])c1)=NO2 (stereo not given)	45µM*	1%	?	-17%	-7%	?
NS(=O)(=O)c1ccc(CCNC(=O)CCNS(=O)(=O)c2ccccc2C(F)(F)F)cc1	3%[2.33 µM]	·	5%	4%	39%	-1%
Nc1c(/C=C2\C=Nc3ccccc32)c(=O)nc2sc(CC(=O)N3CCOCC3)nn12	-42%	7%	-34%	0%	53%	19%
O=C(C(=O)N1CCCN(Cc2ccc(F)cc2)CC1)c1ccccc1	·	·	·	-6%	·	·
O=c1c2ccccc2nnn1CSc1nc2ccccc2[nH]1	-19%	7%	-2%	-16%	2%	-5%
Brc1ccccc1-c1nnc2sc(Cc3ccccc3)nn12	?	-16%	4%	-6%	27%	-7%
CCN1CCN(C(=O)c2ccc3c(c2)N(Cc2ccc(C)cc2)CCS3)CC1	79µM*	6%	-28%[57.1 µM]	0%	-6%[57 µM]	-36%
CC(C)(C)c1ccc(-c2nnc(-c3ccccc3NC(=O)c3cccc(C(F)(F)F)c3)o2)cc1	9%[59 µM]	·	-8%	·	37%	-1%
CCOC(=O)C1CCCN(C/C=C/c2ccccc2)C1 (stereo not given)	40µM*	-11%	?	-14%	?	22µM*
COC(=O)NC(NC(=S)Nc1ccccc1OC)C(Cl)(Cl)Cl (stereo not given)	16µM*	-17%	7%	-1%	41%	-12%
COc1ccc(N=C2S/C(=C\c3ccc(OCC(=O)O)cc3)C(=O)N2CCc2c[nH]c3ccccc23)cc1	-195%[59 µM]	?	14µM*	?	18µM*	8.9µM*
